# According to PubChem BioAssay AID411 (National Center for Advancing Translational Sciences (NCATS), 2006):
# The whole screen tested about 72,000 compounds, of which about 1,600 (2.2%) were called active. The sample holds actives, similar compounds and a random draw of the others, so the mix is not that of the screen. Unmarked numbers belong to inactive results. The call rests on the fitted dose curve; in most records, active means well fitted inhibition curve with a large enough effect; inconclusive means small, poorly fitted or top-dose-only effect; inactive means flat fitted curve, though single readings scatter.
# Target: Luciferin 4-monooxygenase (Photinus pyralis) (UniProt P08659)
# Sequence (P08659 whole entry, looked up): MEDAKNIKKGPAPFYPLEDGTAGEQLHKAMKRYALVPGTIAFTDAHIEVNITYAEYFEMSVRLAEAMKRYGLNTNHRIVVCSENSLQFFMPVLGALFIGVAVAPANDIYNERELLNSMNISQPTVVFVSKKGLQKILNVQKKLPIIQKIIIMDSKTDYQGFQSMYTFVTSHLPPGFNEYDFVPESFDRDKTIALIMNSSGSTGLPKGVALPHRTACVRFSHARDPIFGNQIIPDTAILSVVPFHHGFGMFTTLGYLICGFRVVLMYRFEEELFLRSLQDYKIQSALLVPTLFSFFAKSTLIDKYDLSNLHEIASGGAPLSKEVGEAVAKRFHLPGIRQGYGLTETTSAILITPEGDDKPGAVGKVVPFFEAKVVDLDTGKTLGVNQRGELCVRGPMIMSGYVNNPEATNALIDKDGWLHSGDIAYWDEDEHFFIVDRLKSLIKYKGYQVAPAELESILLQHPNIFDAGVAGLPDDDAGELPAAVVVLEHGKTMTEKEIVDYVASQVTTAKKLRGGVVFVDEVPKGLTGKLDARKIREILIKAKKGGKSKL
# Assay: qHTS Assay for Inhibitors of Firefly Luciferase; further: nearly all actives have a fitted effect of over 40% in size
# Settings: purified firefly luciferase, luminescence, 8 min; series mostly up to 57.1 µM; activity change, negative = inhibition: at the top concentration
# Summary of the method: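 Inhibition of light generation by firefly luciferase from ATP and luciferin was profiled with concentration-response curves per sample, ATP held at 10 uM within the enzyme's linear range. Plates were read by luminescence after an 8-minute ambient incubation.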
# On the % scale 0 is the no-effect control and ±100 the full control effect; potency means the concentration at half of the fitted maximal effect.
Structure (SMILES),"activity change, negative = inhibition",Potency
N#CC1=C(N)Oc2cc(O)ccc2C1C1CCCCC1 (configuration not stated),-0.463%,
CC(=O)N1CCC2(CCCN(Cc3ccc(C#N)cc3)C2)CC1,0.0675% [at 11.4 µM],
CCCC(=O)Nc1cccc(-c2cn3ccsc3n2)c1,,15.8 µM (active)
COc1ccccc1N1CCN(CCN2C(=O)c3ccccc3C(C)(C)C2=O)CC1,-0.281%,
CN1CCN(S(=O)(=O)c2ccc(NC(=O)C3CCCO3)cc2)CC1 (configuration not stated),3.62%,
COc1cccc(Cn2c(=O)c(CCc3ccccc3)nc3cnc(N(C)C)nc32)c1,0.592% [at 11.4 µM],
COc1cccc(-c2nc(S(=O)(=O)c3ccccc3)c(N3CCOCC3)o2)c1,0.874%,
Fc1cc(F)c2nc(N3CCOCC3)sc2c1,-2.74%,
CC(=O)c1cccc(NC(=O)c2ccncc2)c1,-0.13%,
c1ccc(Nc2nc(-c3ccncc3)cs2)nc1,,7.94 µM (active)
O=C(c1ccncc1)N1CCC2(CCCN(C(c3ccccc3)c3ccccc3)C2)CC1,-0.104% [at 11.4 µM],
COc1ccccc1C(=O)n1nc(-c2ccccc2)nc1N,0.0179%,
COC(=O)c1ccc2c(=O)n(CC3CCCO3)c(=S)[nH]c2c1 (configuration not stated),-0.889%,
CCNC(=O)CCc1nc(-c2ccc(C(C)(C)C)cc2)no1,,5.01 µM (active)
CCN(CC)C(=O)CSc1nnc(-c2cccc(OC)c2)o1,-5.13%,
CCC(=O)Nc1cccc(NC(=O)c2cccnc2)c1,-4.65%,
C/C(=C\C(=O)c1cccnc1)Nc1ccc(C)c(C)c1,,12.6 µM (active)
O=C(Nc1cccnc1)c1noc2c1CCCCC2,,12.6 µM (active)
CCC(CC)C(=O)Nc1cccc(C(=O)N2CCCC2)c1,0.159%,
O=C1C=C(NCCNc2c(F)c(F)c(CO)c(F)c2F)CCC1,-5.44% [at 25.5 µM],
CCCCC[C@H](O)CCCC(=O)O,2.9%,
COc1ccc(OCC(=O)N2CCN(C(=O)COc3ccccc3)CC2)cc1,1.46%,
CC(=O)c1c(C)[nH]c(C(=O)NCCCN2CCCC2)c1C,-0.766%,

Structure (SMILES),"activity change, negative = inhibition",Potency
O=C1CC2(CCCCC2)Oc2ccc(OCC(=O)N3CCOCC3)cc21,0.0464%,
Cc1ccc(Cn2ccc(NC(=O)c3cc(C(C)C)on3)n2)cc1,-5.95%,
CCN1C(=O)c2cccc3c(N)ccc1c23,-8.81%,
Cc1cc(C)n2nc(C(=O)Oc3ccc4c(c3)OCO4)nc2n1,1.51%,
COc1ccc(CCn2c(NCCCN3CCOCC3)nc3c2c(=O)[nH]c(=O)n3C)cc1,-0.55%,
CC(C)C(=O)Nc1cccc(C(=O)Nc2ccc3c(c2)OCO3)c1,,15.8 µM (active)
CCOC(=O)N1CCC(NC(=O)c2ccc3nc(N4CCOCC4)sc3c2)CC1,0.545%,
CCN1C(=O)/C(=C\N2CCN(c3ccccc3)CC2)SC1=S,3.29%,
Cc1cc(N2CCCCC2)nc2ccc(Cc3ccc4nc(N5CCCCC5)cc(C)c4c3)cc12,0.114% [at 11.4 µM],
CCCCc1nc2c(=O)[nH]c3ccccc3c2o1,-2.14%,
O=C(Nc1cnccn1)c1cccnc1,0.489%,
Cc1ccsc1C(=O)OCC(=O)c1cc2ccccc2o1,-16.8%,
O=C(CCCOc1ccccc1)Nc1cccc(C(=O)O)c1,-10.1%,
CSc1nnc2c(n1)OC(c1cn(C)c3ccccc13)N(C(C)=O)c1ccccc1-2 (configuration not stated),1.54%,
COc1ccc(C(=O)N2CCC[C@@]3(CCN(C(=O)NC(C)C)C3)C2)cc1,-0.0908% [at 11.4 µM],
Cc1nn(-c2ccccc2)c2sc(C(=O)N(Cc3ccco3)C(C)C(=O)NC(C)(C)C)cc12 (configuration not stated),-28.1%,
CN(C)/C=C1/C(=O)Nc2ccccc21,0.13%,
O=c1c(-c2ccc(F)c(F)c2)nc2cncnc2n1-c1ccccc1,1.37% [at 11.4 µM],
O=C(c1ccco1)N1CCC2(CC1)CN(c1ncccn1)C2,-0.795% [at 11.4 µM],
C/C(=C\c1ccco1)C1Nc2cccc3cccc(c23)N1,-10.3%,
CN(c1ccccc1)c1ccc(/C=c2\s/c(=C(/C#N)C(=O)C(C)(C)C)n(Cc3ccco3)c2=O)cc1,-5.79%,
Cc1nnc(SCC(=O)N2CCc3ccccc32)n1-c1ccccc1,0.58%,
O=S(=O)(O)c1nc2ccccc2n1Cc1ccc(Cl)cc1Cl,0.262% [at 25.5 µM],

Structure (SMILES),"activity change, negative = inhibition",Potency
CCc1ccccc1NC1c2ccccc2C(=O)N1c1cccnc1 (configuration not stated),4.17%,
COc1cc2c(cc1OC)C(c1ccncc1)CC(=O)N2 (configuration not stated),0.391%,
CCOC(=O)CCC(=O)OCC(=O)NC(C)C1CC2CCC1C2 (configuration not stated),-0.786%,
CCc1cccc2c3c([nH]c12)C(CC)(CC(=O)O)OCC3 (configuration not stated),0.413% [at 25.5 µM],
Cc1nc2cc(S(=O)(=O)C(F)(F)F)ccc2s1,4.06%,
Cc1cc(C(=O)COC(=O)CCCN2C(=O)c3ccccc3C2=O)c(C)n1C,-25.1%,
COc1ccc2nc(NC(=O)c3ccc(Br)s3)sc2c1,,12.6 µM (active)
CS(=O)(=O)N1CCC2(CC1)CN(Cc1cc(C(F)(F)F)cc(C(F)(F)F)c1)C2,-0.965% [at 11.4 µM],
CCCn1c(SCC(=O)Nc2c(C)cccc2C)nnc1C(C)C,1.85%,
C=CCN(CC=C)C(=O)CN1C(=O)c2ccccc2C1=O,0.175%,
CCOC(=O)Cc1csc(NC(=O)Nc2ccccc2)n1,,12.6 µM (active)
C[C@@H]1C[C@H]2[C@@H]3C[C@H](F)C4=CC(=O)C=C[C@@]4(C)[C@]3(F)[C@H](O)C[C@]2(C)[C@@]1(O)C(=O)CO,0.574% [at 25.5 µM],
Cc1onc(-c2ccccc2)c1C(=O)N1CCOCC1,0.0698%,
Cc1occc1C(=O)N1CCCc2ccccc21,0.295%,
COc1ccc(OCc2cccc(C(=O)N3CCCC3)c2)cc1,,25.1 µM (active)
Cc1ccnc(N2C(=O)c3ccccc3C2Nc2ccc3c(c2)OCCO3)c1 (configuration not stated),-4.54%,
COc1ccc(-c2nc3n(c2Br)CCC3)cc1,,12.6 µM (active)
CC(C)c1ccc(-c2nn[nH]n2)cc1,,15.8 µM (active)
CCN(CC)C(=O)N1CCN(C(=O)c2ccc(C)cn2)CC1,2.24%,
Cc1nnc(SCC(=O)NCCOc2ccc(Cl)cc2)n1-c1ccccc1,1.39%,
Nc1ncc(-c2cc3ccccc3oc2=O)s1,,12.6 µM (active)
